# Results as given in PubChem BioAssay (NCI).
# About 83,000 compounds went through this panel and 20% of them were active in at least one assay; those are over-represented in the sample as a whole.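 Note: values are percent growth. 100 is the growth of untreated cells, values between 100 and 0 indicate rising inhibition; between -100 and 0 indicates cell death.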 Unmarked numbers belong to inactive results. The source made the active and inactive calls. How the source made its calls: active means growth percent below 10; inactive means the rest.
# Tested on: SF-295 CNS
# Experiment: NCI-60 one-dose screen, 48 h (100 = growth as untreated, 0 = no growth, -100 = all killed)
# Details: 10 µM unless noted
row,Compound,growth
1,COC(=O)[C@@H]1CCCN1C(=O)[C@H]1CCCN1C(=O)[C@@H](Cc1c[nH]c2ccccc12)NC(=S)Nc1cc(C(F)(F)F)cc(C(F)(F)F)c1,-52.2% (active)
2,Cc1ccc(F)cc1NC(=O)c1cc(Cl)ccc1Nc1ccccc1,13.7%
3,CC1=C(C(=O)OCC2CCN(C(=O)OC(C)(C)C)CC2)[C@@H](c2cccc(C#N)c2)C2=C(CC(C)(C)CC2=O)N1,27.5%
4,CCCCCCc1cc2cc(-c3csc(/C=C/c4ccccc4)n3)c(=O)oc2cc1O,-55% (active)
5,COc1ccc(Br)c(/C=C2\SC(=Nc3ccc(O)cc3)NC2=O)c1,98.3%
6,COc1ccc(Cn2c(Br)c3c(c2Br)-c2nc(N)sc2CC3)cc1,70.3%
7,COC(=O)c1cc2c(n1Cc1ccccc1)-c1oncc1CCC2,74.7%
8,CCOC(=O)c1sc(-c2ccc(OS(=O)(=O)c3ccccc3[N+](=O)[O-])c(C=O)c2)nc1C,107%
9,Clc1ncccc1Nc1ccc2nnc(-c3ccncc3)n2n1,105%
10,O=C1NC(=O)C(=Cc2cn(Cc3cn(Cc4ccc(Cl)cc4Cl)nn3)c3ccccc23)C(=O)N1,89.6%
11,CCCCCCn1c(=N)n(CC(O)COc2cccc(C)c2)c2ccccc21 (centres undefined),-85.7% (active)
12,O=C(Nc1ncc(Cc2cccc(C(F)(F)F)c2)s1)C1COc2ccccc2O1 (centres undefined),86.4%
13,CN1C(=O)N(C)C2C1NN=c1s/c(=C\c3ccc([N+](=O)[O-])cc3)c(=O)n12 (centres undefined),40.8%
14,O=C(c1nc2ccccc2[nH]1)C1C(c2ccc(F)cc2)C2CC3CCCCC3N2[C@@]12C(=O)Nc1ccc(Cl)cc12 (some centres undefined),29%
15,COc1ccc(/C=C/C(=O)c2ccc3cc(OC)c(OC)cc3c2)cc1OC,70.8%
16,O=c1oc2ccc(F)cc2c(=O)n1-c1ccc(Br)cc1F,-50.6% (active)
17,COc1cc(/C=C2\CN(S(=O)(=O)c3ccccc3)C/C(=C\c3cc(CN4CCCC4)c(O)c(OC)c3)C2=O)cc(CN2CCCC2)c1O,-34.2% (active)
18,CC(C)C[C@H](C(=O)N[C@@H](C)C(N)=O)N1CC=CCN(O)S1(=O)=O,128% [5 µM]
19,CN(C)CCCNCc1ccc(-c2ccc(F)c(Cl)c2)o1,-18.3% (active)
20,O=c1oc2ccc(-c3ccc(F)cc3F)cc2c(=O)n1-c1cccc(C(F)(F)F)c1,-0.824% (active)

row,Compound,growth
1,O=C(N=Nc1c(O)[nH]c2ccccc12)c1oc2ccccc2c1CN1CCN(c2ccccc2)CC1,13%
2,O=C(Nc1ccc(Br)cc1F)c1cc(F)ccc1O,-58.3% (active)
3,COc1cc(NC(=O)CCSc2nc3ccccc3c(=O)n2Cc2ccccc2)cc(OC)c1OC,75.3%
4,O=C(Nc1ccc(I)cc1F)c1cc(F)ccc1O,-68.5% (active)
5,COc1nccc2cc3c(=O)n4c(cc5ccccc54)c(=O)n3c12,106%
6,O=C(COc1cc(O)c2c(=O)cc(-c3ccccc3)oc2c1)Nc1ccccc1,101%
7,O=c1oc2ccc(-c3ccc(F)cc3F)cc2c(=O)n1-c1ccc(Cl)c(C(F)(F)F)c1,17.4%
8,CCN1CCN(c2cc(C)c3cc(NC(=O)c4ccc(OC)c(OC)c4)ccc3n2)CC1,32%
9,COc1ccc(Cn2c(Br)c3c(c2-c2cc(OC)c(OC)c(OC)c2)CCc2sc(NC(C)=O)nc2-3)cc1,3.53% (active)
10,COc1ccccc1C(=O)O/N=C(\N)Cc1cccc2ccccc12,52.2%
11,O=C(Nc1ccc(Cl)cc1F)c1cc(I)ccc1O,48.4%
12,O=C(O)CCC(=O)c1ccc(C2CCCCCC2)cc1,97.4%
13,CCCCOCc1cc(CN2CCN(C)CC2)c(O)c2ncccc12,58.5%
14,COC(=O)/C(CCC=C(C)C)=C1\[C@@H](OC(C)=O)C[C@@]2(C)[C@H]1C[C@@H](O)[C@H]1[C@@]3(C)CC[C@H](NCc4ccccc4)[C@@H](C)[C@@H]3CC[C@@]12C,85.7%
15,O=C(NC1C(O)OC(CO)C(O)C1O)NS(=O)(=O)c1ccc(Cl)cc1 (centres undefined),103%
16,O=C(Nc1ccc(Br)cc1F)c1cc(Cl)ccc1O,-62.6% (active)
17,CCOC(=O)c1c(C=O)nc2ccccc2c1/C=C/c1ccc(Cl)cc1,101%
18,COc1cccc2cc(N(C)c3nc(C)nc4ccsc34)ccc12,3.17% (active)
19,COc1cc(/C=C/C(=O)c2c(C)nc3ccccc3c2/C=C/c2ccccc2)cc(OC)c1OC,29.8%
